According to PubChem BioAssay AID2018 (Sanford-Burnham Center for Chemical Genomics, 2009):
The campaign covered roughly 1,200 compounds. About 600 (50%) were called active. Cut-off read from the data, not from the text of the source: active = inhibition above about 42%; inactive = the rest. So high a share suggests a set chosen from earlier hits. This is one part of the list. Potency and affinity values are given separately.

The molecules below were run against SUMO-conjugating enzyme UBC9 (Homo sapiens) (UniProt P63279) (assay: SUMOylation inhibitor hit validation, confirmation, SUMOylation inhibitor project, biochemical, AlphaScreen (AID 2018)). Conditions: AlphaScreen in vitro SUMOylation assay; at 35 µM; stronger effect = higher value.
SUMO-conjugating enzyme UBC9 (Homo sapiens), sequence (P63279 whole entry, looked up): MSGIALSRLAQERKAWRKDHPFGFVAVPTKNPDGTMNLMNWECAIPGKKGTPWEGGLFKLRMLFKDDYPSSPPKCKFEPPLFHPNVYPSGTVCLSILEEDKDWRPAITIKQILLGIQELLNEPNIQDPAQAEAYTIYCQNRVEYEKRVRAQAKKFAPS

inhibition, inactive:
CCOC(=O)N1CCN(C(=O)c2cccn3c(=O)c4cc(Cl)ccc4nc23)CC1 11%, CC(=O)c1cccc(NC(=S)Nc2cccc3ccccc23)c1 -7.4%, COc1ccc2c(C)c(C(=O)NCC(C)O)oc2c1OC (stereo not given) 6.4%, O=C(NCc1ccccc1)Nc1cccn(Cc2ccccc2F)c1=O -5%, CCN(CC)C(=O)C1CCCN(C(=O)Nc2ccc3nsnc3c2)C1 (stereo not given) -9%, Fc1ccc(NC(=S)Nc2cccc3ccccc23)cc1F -4.6%, COc1cccc(Cn2cccc(NC(=O)NC3CCCCC3)c2=O)c1 25.8%, Fc1ccc(NC(=S)Nc2cccc3ccccc23)cc1 -2.8%, CCOC(=O)C1CC(=O)c2cc(OC)c(OC)cc2C1 (stereo not given) 12.9%, O=C(NCCNc1ccc2ccccc2c1)c1cccn2c(=O)c3sccc3nc12 23.7%, S=c1[nH]nc(-c2ccco2)n1/N=C/C=C/c1ccco1 25.8%, O=C(Nc1cccc2cccc(NC(=O)c3ccco3)c12)c1ccco1 36.3%, O=C(O)CCC(=O)Nc1ccccc1C(=O)Nc1ccccc1 -5.9%, COCCCn1c(C(=O)N2CCOCC2)cc2c(=O)n3ccccc3nc21 2.8%, COC(=O)/C(=C\Nc1ccc(Cl)cc1Cl)NC(=O)c1ccc(OC)cc1 22.8%, CC(=O)Nc1ccc(-c2cn3cccnc3n2)cc1 5.9%, O=C(NCc1ccccc1)Nc1cccn(Cc2ccccc2)c1=O 3.6%

inhibition, active:
COc1cccc(/C=N/NC(=O)C(=O)N/N=C/c2cccc(OC)c2O)c1O 98.6%, COc1ccc(-n2c(NC(=O)c3ccco3)c(C#N)c3nc4ccccc4nc32)cc1 101%, CC(C)N(C(=O)Nc1ccc2nccnc2c1)C(C)C 44.2%, Cc1cc(C)c(S(=O)(=O)/N=C2/C=C(SCC(=O)O)C(=O)c3ccccc32)cc1C 95.8%, COc1ccc(-c2csc(CCN3N=C(C)CC3=O)n2)cc1 53.9%, CCOC(=O)C1CCN(C2=C(NS(=O)(=O)c3ccc(Br)cc3)C(=O)c3ccccc3C2=O)CC1 91.9%, O=[N+]([O-])c1cc(CN2CCN(c3cccc(C(F)(F)F)c3)CC2)c2cccnc2c1O 64.3%, NC(=O)c1ccc(N=C2C(=O)Nc3ccc([N+](=O)[O-])cc32)cc1 102%, O=[N+]([O-])c1cc(Cl)cc(/C=N/NC(=S)Nc2ccc(S(=O)(=O)N3CCOCC3)cc2)c1O 102%, COc1ccc(CCNC(=O)c2ccc3nc(-c4ccco4)c(-c4ccco4)nc3c2)cc1OC 73.3%, COc1cc2cc(NC(C)=O)cc(NCc3ccccc3)c2cc1OC 50.6%, CC1=NN(c2ccccc2)C(=O)/C1=C\c1cn(CCC#N)nc1-c1ccc(Cl)cc1 60.8%, CN(C)c1ccc(NC(=O)CSc2nnc(-c3ccco3)c(-c3ccco3)n2)cc1 46.4%
